Positions count from the first letter of the chain named. Whole data set: some 16,000 sequences, median “ka relative to ugcaugu” near 0.096, cut for the highest 2% near 0.35. The entries come from a sample that favours the highest values as a whole.

The chains are these.
B1: UCCCCAC (DNA:RNA)
RNA: GGGAGACCGGAAUUCAGAUUGUCCUCCCCACUUAAAUCCCGUCGUAGCCACCA
DNA 1: CAATCTGAATTCCGGTCTCCC
DNA 2: TGGTGGCTACGACGGGATT
B2: CUACCCG (DNA:RNA)
RNA: B1 RNA with U25C, C26U, C27A, A30C, C31G
DNA 1: CAATCTGAATTCCGGTCTCCC
DNA 2: TGGTGGCTACGACGGGATT
B3: GUGUCAG (DNA:RNA)
RNA: B1 RNA with U25G, C26U, C27G, C28U, C31G
DNA 1: CAATCTGAATTCCGGTCTCCC
DNA 2: TGGTGGCTACGACGGGATT
B4: AUACAAG (DNA:RNA)
RNA: B1 RNA with U25A, C26U, C27A, C29A, C31G
DNA 1: CAATCTGAATTCCGGTCTCCC
DNA 2: TGGTGGCTACGACGGGATT
B5: CAAUGCG (DNA:RNA)
RNA: GGGAGACCGGAAUUCAGAUUGUCCCAAUGCGUUAAAUCCCGUCGUAGCCACCA
DNA 1: CAATCTGAATTCCGGTCTCCC
DNA 2: TGGTGGCTACGACGGGATT
B6: GGGAUGA (DNA:RNA)
RNA: GGGAGACCGGAAUUCAGAUUGUCCGGGAUGAUUAAAUCCCGUCGUAGCCACCA
DNA 1: CAATCTGAATTCCGGTCTCCC
DNA 2: TGGTGGCTACGACGGGATT
B7: CGCGCUU (DNA:RNA)
RNA: B1 RNA with U25C, C26G, C28G, A30U, C31U
DNA 1: CAATCTGAATTCCGGTCTCCC
DNA 2: TGGTGGCTACGACGGGATT
B8: AGAAGCG (DNA:RNA)
RNA: B5 RNA with C25A, A26G, U28A
DNA 1: CAATCTGAATTCCGGTCTCCC
DNA 2: TGGTGGCTACGACGGGATT
B9: CUCCUCC (DNA:RNA)
RNA: B1 RNA with U25C, C26U, C29U, A30C
DNA 1: CAATCTGAATTCCGGTCTCCC
DNA 2: TGGTGGCTACGACGGGATT
B10: CCUGCAU (DNA:RNA)
RNA: B1 RNA with U25C, C27U, C28G, C31U
DNA 1: CAATCTGAATTCCGGTCTCCC
DNA 2: TGGTGGCTACGACGGGATT
B11: CUGCAGA (DNA:RNA)
RNA: B6 RNA with G25C, G26U, A28C, U29A
DNA 1: CAATCTGAATTCCGGTCTCCC
DNA 2: TGGTGGCTACGACGGGATT
B12: UGCAUCU (DNA:RNA)
RNA: B6 RNA with G25U, G27C, G30C, A31U
DNA 1: CAATCTGAATTCCGGTCTCCC
DNA 2: TGGTGGCTACGACGGGATT
B13: CUGCAUC (DNA:RNA)
RNA: B1 RNA with U25C, C26U, C27G, C29A, A30U
DNA 1: CAATCTGAATTCCGGTCTCCC
DNA 2: TGGTGGCTACGACGGGATT
B14: UGAAUCU (DNA:RNA)
RNA: B6 RNA with G25U, G27A, G30C, A31U
DNA 1: CAATCTGAATTCCGGTCTCCC
DNA 2: TGGTGGCTACGACGGGATT
B15: UGCAAUC (DNA:RNA)
RNA: B1 RNA with C26G, C28A, C29A, A30U
DNA 1: CAATCTGAATTCCGGTCTCCC
DNA 2: TGGTGGCTACGACGGGATT
B16: AGCAGCA (DNA:RNA)
RNA: B6 RNA with G25A, G27C, U29G, G30C
DNA 1: CAATCTGAATTCCGGTCTCCC
DNA 2: TGGTGGCTACGACGGGATT
B17: ACAAAUC (DNA:RNA)
RNA: B1 RNA with U25A, C27A, C28A, C29A, A30U
DNA 1: CAATCTGAATTCCGGTCTCCC
DNA 2: TGGTGGCTACGACGGGATT
B18: UUGGAUG (DNA:RNA)
RNA: B5 RNA with C25U, A26U, A27G, U28G, G29A, C30U
DNA 1: CAATCTGAATTCCGGTCTCCC
DNA 2: TGGTGGCTACGACGGGATT
B19: UUGGAGA (DNA:RNA)
RNA: B6 RNA with G25U, G26U, A28G, U29A
DNA 1: CAATCTGAATTCCGGTCTCCC
DNA 2: TGGTGGCTACGACGGGATT
B20: UUGGAUU (DNA:RNA)
RNA: B6 RNA with G25U, G26U, A28G, U29A, G30U, A31U
DNA 1: CAATCTGAATTCCGGTCTCCC
DNA 2: TGGTGGCTACGACGGGATT
B21: GUGGAUG (DNA:RNA)
RNA: B6 RNA with G26U, A28G, U29A, G30U, A31G
DNA 1: CAATCTGAATTCCGGTCTCCC
DNA 2: TGGTGGCTACGACGGGATT
B22: GUGGAGA (DNA:RNA)
RNA: B6 RNA with G26U, A28G, U29A
DNA 1: CAATCTGAATTCCGGTCTCCC
DNA 2: TGGTGGCTACGACGGGATT
B23: GUGGAUC (DNA:RNA)
RNA: B6 RNA with G26U, A28G, U29A, G30U, A31C
DNA 1: CAATCTGAATTCCGGTCTCCC
DNA 2: TGGTGGCTACGACGGGATT
B24: UUGGAUC (DNA:RNA)
RNA: B1 RNA with C26U, C27G, C28G, C29A, A30U
DNA 1: CAATCTGAATTCCGGTCTCCC
DNA 2: TGGTGGCTACGACGGGATT
B25: GUGGAUU (DNA:RNA)
RNA: B6 RNA with G26U, A28G, U29A, G30U, A31U
DNA 1: CAATCTGAATTCCGGTCTCCC
DNA 2: TGGTGGCTACGACGGGATT
B26: GCGUGGA (DNA:RNA)
RNA: B6 RNA with G26C, A28U, U29G
DNA 1: CAATCTGAATTCCGGTCTCCC
DNA 2: TGGTGGCTACGACGGGATT

In this test the target is T1, RBFOX1 RRM RbFoxmut (Fox-RRM*) (Homo sapiens, UniProt Q9NWB1 109-208, R118D;E147R;N151S;E152T).
T1 sequence: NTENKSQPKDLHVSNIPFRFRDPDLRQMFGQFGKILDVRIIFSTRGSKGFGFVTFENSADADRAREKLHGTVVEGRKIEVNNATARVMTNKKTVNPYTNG
Nature of the test: EMSA; HiTS-Eq, 1 nM pool, 10 min; buffer printed only for the single-RNA assays: 10 mM Tris pH 7.5, 150 mM NaCl, 3.4 mM EDTA, 0.001% NP-40, 30 C. Particulars: tags: His6 N-terminal (pET28a); label: 5' 32P. The method in brief: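 Purified RbFox RRM, wild type or mutant, was incubated for 10 min in 50 µL with 1 nM of a 5′-radiolabelled RNA pool carrying 7 randomized nucleotides, whose flanks were annealed to DNA oligonucleotides, over a series of increasing protein concentrations. Unbound RNA was resolved on 8% native PAGE, cut out, reverse-transcribed, barcoded by PCR and sequenced on an Illumina HiSeq 2500. Relative association constants were derived from changes in read counts for each RNA species versus the control reaction and normalised to the cognate motif.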
Consider B1, for which the binding signal is 0.118 KA relative to UGCAUGU. Turning to B2, the binding signal is 0.0609 KA relative to UGCAUGU. On to B3, for which the binding signal is 0.137 KA relative to UGCAUGU. Next, B4: 0.0924 KA relative to UGCAUGU; B5: 0.13 KA relative to UGCAUGU; B6: 0.267 KA relative to UGCAUGU. For the molecule B7, the binding signal is 0.1 KA relative to UGCAUGU. As to B8, the binding signal is 0.107 KA relative to UGCAUGU. Under B9 stands 0.0813 KA relative to UGCAUGU; under B10, 0.139 KA relative to UGCAUGU.

As for B11, the binding signal was 0.136 KA relative to UGCAUGU. Next, B12: 0.727 KA relative to UGCAUGU. Next, B13: 0.457 KA relative to UGCAUGU; B14: 0.244 KA relative to UGCAUGU. Next, B15: 0.102 KA relative to UGCAUGU; B16: 0.14 KA relative to UGCAUGU; B17: 0.0702 KA relative to UGCAUGU.

Consider B18, for which the binding signal is 0.61 KA relative to UGCAUGU. B19: the binding signal was 0.0955 KA relative to UGCAUGU.

With B20, the binding signal is 0.106 KA relative to UGCAUGU. Under B21 stands 1.04 KA relative to UGCAUGU.

In the case of B22, the binding signal is 0.118 KA relative to UGCAUGU. Next, B23: 0.357 KA relative to UGCAUGU; B24: 0.321 KA relative to UGCAUGU; B25: 0.1 KA relative to UGCAUGU. Next, B26: 0.092 KA relative to UGCAUGU.

For the origin of these results see PMC9911399, “Two distinct binding modes provide the RNA-binding protein RbFox with extraordinary sequence specificity”.
